Experimental findings from PubChem BioAssay AID463173 (ICCB-Longwood Screening Facility, Harvard Medical School, 2010) are described below.

Hit rate of the full screen: of about 52,000 compounds, about 4,300 (8.3%) were called active. The sample holds actives, similar compounds and a random draw of the others, so the mix is not that of the screen. Unmarked numbers belong to inactive results. Rule as the data show it: active = survival mostly below about 52% (no sharp cut-off); inactive = mostly above about 56%.

This assay concerns DeltatarO mutant. The experiment in a line: growth inhibition of S. aureus wild type versus tarO mutant, primary screen, teichoic acid synthesis inhibitors, RN4220, OD600 (AID 463173). To be noted: OD600, 18 h, active compounds read low, screened at 18.75 µg/mL (by protocol).
As for `COc1cc(-c2nc(Cn3nnc(C(=O)Nc4ccccc4C)c3C)c(C)o2)cc(OC)c1OC`, the survival is 58%. On to `CC1CCN(C(=O)Cn2cc(SCC(=O)NCc3ccccc3Cl)c3ccccc32)CC1`, for which the survival is 64%. To `CCCn1ccc2c(OCC(=O)Nc3ccccc3OCC)cccc2c1=O` belongs 102%; to `C=CCc1c(C)nc(SC)nc1Nc1ccc(C(=O)O)cc1`, 113%; to `O=C(NCc1ccccc1)c1c2c(nc3ccccc13)C(=O)N(C1CCCCC1)C2`, 69%. To `Cc1ccc(CCNS(=O)(=O)c2c(C)nc3sc(C)c(C)n3c2=O)cc1` belongs 82%; to `CCCCNC(=O)CSc1nc2nc(C)c(Cc3c(F)cccc3Cl)c(C)n2n1`, 31% (active); to `COc1cccc(/C=C/c2nc(C#N)c(NCCc3ccc(OC)c(OC)c3)o2)c1`, 41% (active).

For the compound `COc1ccccc1NC(=O)C1=C(C)Nc2c(C(=O)Nc3cccc(C)c3)cnn2C1c1ccccc1Cl` (stereo unspecified), the survival was -5% (active). Next, `COc1ccc(C2C(=O)N(C3CCC(C)CC3)CC(=O)N2Cc2ccc(C)cc2)cc1OC` (stereo unspecified): 86%; `CC(=O)c1ccc(NC(=O)c2ccc(-c3ccc(Cl)cc3)o2)cc1`: 92%. Take `CCCCC(c1nnnn1C(C)C)N1CCN(c2ccc(F)cc2)CC1` (stereo unspecified): the survival is 85%. As to `CC(C)c1ccc(C(=O)CC2(O)C(=O)N(CCc3ccccc3)c3ccc(Cl)cc32)cc1` (stereo unspecified), the survival was 33% (active). Take `Cc1cc(NC(=O)c2ccc3c(c2)N(Cc2cccc(Cl)c2)C(=O)c2ccccc2S3(=O)=O)ccc1Br`: the survival is 90%. `Cc1cccc2c1-c1sc(C(=O)NCCc3ccc(Cl)cc3)cc1CO2`: the survival is 86%. To `O=C(Nc1cc(-c2nc3ccccc3s2)ccc1Cl)c1cc2ccccc2o1` belongs 105%. On to `COc1ccc(NC(=O)c2sc3nc4c(cc3c2N)CCCCCC4)cc1`, for which the survival was 127%. Regarding `CSc1cccc(NC(=O)Nc2ccccc2OCc2cc(=O)n3cc(C)ccc3n2)c1`, the survival was 102%. `Cc1ccc(Oc2nc3c(c(=O)n(Cc4ccccc4)c(=O)n3C)n2C)cc1C`: the survival was 44%. Next, `Cc1ccccc1CSCCNC(=O)CN(c1ccccc1)S(=O)(=O)N(C)C`: 52%; `COc1ccc(CCNC(=O)CN2C(=O)COc3ccccc32)cc1OC`: 126%. Next, `CCN1CCN(c2csc3ccc(C)cc3c2=O)CC1`: 74%; `O=C1c2[nH]nc(-c3ccccc3O)c2C(c2cccc(OCc3ccccc3)c2)N1CCCO` (stereo unspecified): 56% (active); `CNC(=O)C1CCN(C(=O)N2CC(C)Oc3ccc(Cl)cc32)CC1` (stereo unspecified): 59%.

Turning to `O=C(Nc1ccc(F)cc1F)c1ccc(-n2cnnc2)cc1`, the survival was 73%.

`COc1cccc(NC(=O)CSc2nc3c([nH]c4ccccc43)c(=O)n2-c2ccccc2)c1`: the survival is 76%. Next, `O=C(Nc1ccccc1F)C(c1ccccc1)N1Cc2ccccc2C1=O` (stereo unspecified): 72%. With `CC(CCc1ccccc1)NC(=O)Cn1c(=O)nc(-c2ccccc2)c2ccccc21` (stereo unspecified), the survival was 99%.

For the compound `CC1C(=O)NN=C1C(=O)N/N=C\c1cccnc1` (stereo unspecified), the survival is 87%. Next, `Cc1ccc(NC(=O)c2oc3ccc4c(c3c2C)C(=O)CC(C)(C)O4)c(C)c1`: 83%. `COc1ccc(OC)c(C2C(C(=O)Nc3ccc(C)cc3C)=C(C)Nc3c(C(=O)Nc4ccc(F)cc4)cnn32)c1` (stereo unspecified): the survival is 96%.

As to `Cc1c(-c2ccccc2)nc2c(Cl)cccc2c1C(=O)OCC(=O)c1ccc(F)cc1`, the survival is 75%. To `Cc1cc(C)nc(NCC(C)c2ccccc2)n1` (stereo unspecified) belongs 81%. Turning to `CC(C)C12CN3CC(C(C)C)(CN(C1)C3c1ccc(Cl)cc1)C2=O` (stereo unspecified), the survival is 39% (active). With `CCCCCn1c(=O)[nH]c2cc(C(=O)N3CCN(c4cccc(Cl)c4)CC3)ccc2c1=O`, the survival was 71%. Consider `Cc1ccc2sc(N(Cc3cccnc3)C(=O)CCS(=O)(=O)c3ccccc3)nc2c1C`, for which the survival was 6% (active). To `Cc1ccc(S(=O)(=O)N(C#N)c2nc(C)cc(C)n2)cc1` belongs 71%; to `Cc1cc(C)c(Cn2c(=O)n(CCC(=O)NCc3ccc4c(c3)OCO4)c(=O)c3ccccc32)c(C)c1`, 108%. To `CCc1ccccc1NC(=O)CN(c1cccc(C)c1C)S(C)(=O)=O` belongs 54% (active); to `COCCn1c(=NC(=O)c2ccc3c(c2)OCCO3)sc2cc(NC(C)=O)ccc21`, 94%. Regarding `CCNC(=O)C1CCN(c2nc3ccccc3nc2C(F)(F)F)CC1`, the survival is 144%. Next, `CC(C)(C)c1ccc(C(=O)N2CCCC(c3nc4c(nnn4Cc4cccc(F)c4)c(=O)[nH]3)C2)cc1` (stereo unspecified): 7% (active); `Cc1ccc(-c2nc3ccccc3[nH]2)cc1NC(=O)COc1cccc(C)c1C`: 43%. Next, `CCOc1ccc(NC(=O)N2CCC(CN3CCC(C)CC3)CC2)cc1`: 117%; `Fc1ccccc1-n1ncc2c1ncn1nc(Cc3ccccc3)nc21`: 74%; `COc1ccc(Nc2c3c(nc4ccc(NC(=O)c5cc(Cl)ccc5OC)cc24)CCCC3)cc1OC`: 70%. To `COc1ccccc1/C=C(\C#N)C(=O)NCC1CCCO1` (stereo unspecified) belongs 129%. `O=C(CSC1=NC2CCCCC2N1)N1CCOCC1` (stereo unspecified): the survival was 83%. To `Cc1ccc2nc(Cl)c3cc(C(=O)NCCCN4CCC(C)CC4)sc3c2c1` belongs 125%; to `COC(=O)c1ccc(Cn2nnc3c(=O)[nH]c(C4CCCN(S(=O)(=O)c5cccc(Cl)c5)C4)nc32)cc1` (stereo unspecified), 94%; to `O=C(Nc1nnc(N2CCCCCC2)s1)Nc1cc(F)ccc1F`, 103%. Turning to `Cc1nc(-c2ccccc2)sc1-c1ccc(SCC(=O)NCc2ccc(F)cc2)nn1`, the survival is 53%. As for `CCC1CCCCN1CCCNC(=O)c1cc2c(Cl)nc3ccc(C)cc3c2s1` (stereo unspecified), the survival was 67%. As to `CCOc1ccccc1CNC(=O)CCn1cccn1`, the survival is 67%. For `COc1ccc(/C=C(\C#N)c2nc(-c3cc(Cl)ccc3OC)cs2)cc1`, the survival was 91%. As to `CCc1ccc(CNC(=O)c2cccc(-n3cnc4cccnc43)c2C)cc1`, the survival is 88%. `Cc1ccc(C(=O)CSc2nnc3ccc4ccccc4n23)cc1`: the survival is 60%. For `CC(=O)c1cccc(NC(=O)c2nc3ccccc3nc2N2CCCCC2)c1`, the survival was 71%. Regarding `COc1ccc(Br)cc1C(=O)Nc1ccc(-c2nc3cc(Cl)ccc3o2)cc1`, the survival was 43% (active). For the compound `CN1C(=O)SC(Nc2ccccc2)C1=O` (stereo unspecified), the survival was 65%.

For `CCC12CN3CC(C)(CN(C1)C3c1ccc(O)cc1O)C2=O` (stereo unspecified), the survival was 78%. For the compound `N#Cc1cc2c(=O)n3ccccc3nc2n(-c2nnc(SCc3ccccc3F)s2)c1=O`, the survival is 81%. `O=C(CSc1nnc(Cc2ccccc2)n1Cc1ccco1)NC1CCCC1`: the survival is 44% (active). To `CCc1ccc(NC(=O)c2ccc(Cn3nc(N4CCN(c5ccccc5)CC4)ccc3=O)o2)cc1` belongs 83%; to `COc1cc(C2c3c(-c4ccccc4O)n[nH]c3C(=O)N2Cc2ccncc2)cc(OC)c1OC` (stereo unspecified), 82%. Consider `COc1ccc(-c2nc3ccccc3s2)cc1NC(=O)c1cc(OC)c(OC)c(OC)c1`, for which the survival was 57%.

Turning to `N#CC1=C(N)NC(SCC(=O)Nc2ccc(Br)cc2)=C(C#N)C12CCCCC2`, the survival is 12% (active). As to `CCOc1ccccc1CNC(=O)CC(C)n1ccc(C)n1` (stereo unspecified), the survival is 77%. Take `O=C(NCc1ccco1)C(c1ccccc1)N(C(=O)Cn1nnc2ccccc21)C1CCCC1` (stereo unspecified): the survival is 105%. For the compound `CCn1ccc2cc(S(=O)(=O)N3CCC(C(=O)NCc4ccc(OC(C)C)cc4)CC3)ccc21`, the survival is 95%. `O=S(=O)(Nc1ccc(Cl)cc1)c1ccc(NS(=O)(=O)c2ccc3c(c2)OCCO3)cc1`: the survival was 38% (active). Take `Cc1cc(C)cc(NS(=O)(=O)c2cc3[nH]c(=O)c(=O)[nH]c3cc2C)c1`: the survival was 87%. For `CCc1ccc(CNC(=O)Cn2nc(C)c3c(C)n(-c4ccc(C)cc4)nc3c2=O)cc1`, the survival was 79%.

On to `COc1cc(OC)c(C2Nc3c(C)cccc3-c3cc(C)nn32)cc1OC` (stereo unspecified), for which the survival was 184%. Take `Cc1ccc(NS(=O)(=O)c2ccc3c(c2)CC(=O)N3)cc1Cl`: the survival is 47% (active). `CC(=O)c1ccc(NC(=O)CSc2nnc3ccc(-c4ccc(Cl)cc4)nn23)cc1`: the survival was 83%. For `Cc1ccc(NS(=O)(=O)c2ccc3nc(-c4ccccc4)[nH]c3c2)cc1Cl`, the survival is 6% (active). Next, `O=C(Nc1cccnc1)c1ccccc1Oc1ccccc1`: 65% (active); `CCc1ccc(NS(=O)(=O)c2ccc3[nH]cc(C(=O)NC4CCCC4)c(=O)c3c2)cc1`: 8% (active); `COc1ccc(Cn2nnnc2C(c2ccccn2)N2CCc3ccccc3C2)cc1` (stereo unspecified): 74%. As for `COc1cc(C(CC(=O)NCc2ccccc2)N2Cc3ccccc3C2=O)cc(OC)c1OC` (stereo unspecified), the survival is 135%. For the compound `CCOc1ccc(C(=O)Nc2ccc(-c3nc4cc(CC)ccc4o3)cc2)cc1`, the survival was 61%. As to `O=C(c1ccc(Br)cc1)N1CCN(CCc2ccncc2)CC1`, the survival is 78%.

As for `Cc1ccc(S(=O)(=O)c2nc(-c3cccs3)oc2SCC(=O)Nc2cc(C)cc(C)c2)cc1`, the survival was 70%.

For `COc1cccc(C(c2sc3nc(-c4ccco4)nn3c2O)N2CCN(C)CC2)c1` (stereo unspecified), the survival was 88%. Next, `CC(CN=CC1=C(O)CC(C)(C)CC1=O)N=CC1=C(O)CC(C)(C)CC1=O` (stereo unspecified): 101%.

`CCOC(=O)COc1cc(C)c(Cl)cc1C(=O)c1ccn2nc(-c3ccc(OC)cc3)cc2n1`: the survival is 92%. Next, `COc1ccc(-c2noc(CCC(=O)Nc3ccc(C(F)(F)F)cc3)n2)cc1`: 86%.

On to `CCOC(=O)c1cnc2ccc(C)cc2c1Nc1ccc(N(CC)CC)cc1`, for which the survival was -5% (active). Turning to `Cc1ccc(Cl)cc1N1CCN(C(=O)C2CCN(Cc3nc(-c4ccc(Cl)cc4)oc3C)CC2)CC1`, the survival was -9% (active). Next, `CCc1cccc(C)c1NC(=O)c1ccc2c(c1)CCN2S(=O)(=O)c1ccc(Cl)cc1`: 67%.
